Test results reported in PubChem BioAssay (Tox21).
Results filed as inconclusive are left out. Calls of active or inactive are those of the source. Unless noted, calls follow the shape of the full dose curve.

How the values were obtained:
[1] = Nuclear factor erythroid 2-related factor 2/antioxidant responsive element (Nrf2/ARE) small molecule agonists: qHTS cell viability counter screen in human keratinocytes (AID 1919968; active = well fitted cell-killing curve with a large enough effect in the repeat runs; also: nearly all actives have a fitted effect of over 55% in size)
Outline: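 KeratinoSens HaCaT cells, 1,500/well, preincubated 5 h, then exposed to compounds in DMSO for 23 h at 37 C/5% CO2. Viability read as CellTiter-Fluor fluorescence after 1 h, in the same wells as the ARE-luciferase read.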

[2] = Nuclear factor erythroid 2-related factor 2/antioxidant responsive element (Nrf2/ARE) small molecule agonists: luciferase reporter gene qHTS assay in human keratinocytes (AID 1919969); also: nearly all actives have a fitted effect of over 35% in size
[3] = biological target: Gonadotropin-releasing hormone receptor (Homo sapiens) (UniProt P30968); experiment: Human gonadotropin-releasing hormone receptor (GnRHR) small molecule agonists, calcium flux assay in GnRHR-HEK293 cells (AID 1920063); also: nearly all actives have a fitted effect of over 35% in size
Outline: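 HEK293 cells stably expressing human GnRHR were dye-loaded for 1 h at 37 C. Compound was added in agonist mode and fluorescence (Ex/Em 480/540) recorded kinetically for 3 min. Fifteen concentrations, triplicates.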

[4] = G protein-coupled receptor (GPCR) small molecule agonists, calcium flux assay: HEK293 wild type cell line counter screen (AID 1920065)
Outline: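 Wild-type HEK293 cells plated 18 h, loaded with calcium dye 1 h at 37 C, then compounds added in agonist mode (ATP as positive control). Kinetic fluorescence Ex/Em 480/540 recorded 3 min at 1 sec intervals; 15 concentrations, triplicate.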

[5] = p53 small molecule agonists, cell-based qHTS assay with human liver microsomes (AID 1963577);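 also: p53 response element beta-lactamase reporter cells with liver microsomes plus NADPH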
Outline: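 HLM-supplemented p53RE-bla reporter assay: 16 h compound exposure at 37 C, microsomes and NADPH each 0.5 mg/mL final, read by fluorescence intensity.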

[6] = p53 small molecule agonists, cell-based qHTS assay with rat liver microsomes (AID 1963578)
Outline: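 Quantitative HTS of the Tox21 10K library: p53RE-bla cells, rat liver microsomes plus NADPH at 0.5 mg/mL final each, 16 h at 37 C, beta-lactamase fluorescence detection.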

[7] = p53 small molecule agonists, cell-based qHTS assay with human liver microsomes: qHTS cell viability counter screen (AID 1963579); also: nearly all actives have a fitted effect of over 45% in size
Outline: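 Viability of p53RE-bla cells is measured as CellTiter-Glo luminescence following a 16 h, 37 C incubation with compound, liver microsomes from human donors and NADPH.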

[8] = p53 small molecule agonists, cell-based qHTS assay with rat liver microsomes: qHTS cell viability counter screen (AID 1963580); also: nearly all actives have a fitted effect of over 45% in size
Outline: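 p53RE-bla HCT-116 cells were exposed 16 h at 37 C to compounds with rat liver microsomes (0.5 mg/mL) and NADPH (0.5 mg/mL). Viability was measured in the same wells as ATP content by CellTiter-Glo luminescence.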

[9] = p53 small molecule agonists, cell-based qHTS assay: qHTS cell viability counter screen (AID 1963581); also: nearly all actives have a fitted effect of over 45% in size
Outline: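 p53RE-bla HCT-116 cells, compounds added 5 h after plating and incubated 16 h at 37 C. Cytotoxicity measured in the same wells as intracellular ATP by CellTiter-Glo luminescence after 30 min at room temperature.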

[10] = biological target: 5-hydroxytryptamine receptor 2A (Homo sapiens) (UniProt P28223); experiment: 5-hydroxytryptamine receptor 2A (HTR2A) small molecule agonists, cell-based qHTS assay (AID 1963587); also: nearly all actives have a fitted effect of over 30% in size
Outline: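 CHO cells stably expressing human HTR2A, plated 18 h, loaded with calcium dye 1 h at 37 C. Agonist mode: compounds added and intracellular calcium fluorescence recorded kinetically for 2 min at 1 sec intervals.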

[11] = biological target: Muscarinic acetylcholine receptor M1 (Homo sapiens) (UniProt P11229); experiment: Cholinergic receptor muscarinic 1 (CHRM1) small molecule antagonists, cell-based qHTS assay (AID 1963588); also: nearly all actives have a fitted effect of over 40% in size
Outline: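 CHRM1-CHO calcium-flux assay, antagonist mode. Cells were seeded 18 h, dye-loaded 1 h at 37 C and given compound for 5 min at RT, then acetylcholine was added at 50nM. FDSS fluorescence was read 3 min; 15 concentrations, three runs.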

[12] = cAMP Responsive Elements (CRE) small molecule agonists, cell-based qHTS assay (AID 1963590)
Outline: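 CRE-bla HEK 293T cells, 2,000/well in DMEM with 10% dialyzed FBS and 25 mM HEPES, pre-incubated 18 h at 37 C, then exposed to compound 3 h at 37 C. Beta-lactamase reporter read with LiveBLAzer B/G FRET substrate after 2 h at room temperature.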

[13] = biological target: Beta-2 adrenergic receptor (Homo sapiens) (UniProt P07550); experiment: Adrenergic beta2 receptor (ADRB2) small molecule antagonists, cell-based qHTS assay (AID 1963592); also: series mostly up to about 92 µM; nearly all actives have a fitted effect of over 50% in size
Outline: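 Cells (CHO, stable ADRB2 overexpression) incubated 18-20hr at 37C; compounds added from DMSO; agonist mix (1nM isoproterenol, 100uM IBMX, 25uM Ro-20-1724) added; 0.5hr RT; d2-cAMP and anti-cAMP-cryptate added; 1hr RT; 665/615 nm read.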

[14] = biological target: Beta-2 adrenergic receptor (Homo sapiens) (UniProt P07550); experiment: Adrenergic beta2 receptor (ADRB2) small molecule agonists, cell-based qHTS assay (AID 1963593);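 also: CHO cells stably overexpressing human ADRB2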
Outline: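 CHO cells stably over-expressing ADRB2 were plated overnight at 37C, then dosed with compounds plus a stimulation mix containing 100uM IBMX and 25uM Ro-20-1724 for 0.5hr at room temperature. cAMP was measured by HTRF competition, 1hr.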

[15] = biological target: D(2) dopamine receptor (Homo sapiens) (UniProt P14416); experiment: Dopamine D2 receptor (DRD2) small molecule agonists, cell-based qHTS assay (AID 1963594); also: nearly all actives have a fitted effect of over 35% in size
Outline: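 HEK293 cells stably expressing human DRD2, pre-treated with PDE inhibitor Ro20-1724 (0.1 mM final) and compound 10 min at room temperature, then stimulated with NKH477 (200nM […]) for 30 min. cAMP read by HTRF (665/620 nm).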

[16] = biological target: D(2) dopamine receptor (Homo sapiens) (UniProt P14416); experiment: Dopamine D2 receptor (DRD2) small molecule antagonists, cell-based qHTS assay (AID 1963595; active = well fitted inhibition curve with a large enough effect in the signal ratio in the repeat runs, with a control signal flat; the % refers to the signal ratio)
Outline: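 Antagonist mode in DRD2-HEK293 cells: after compound addition with 0.1 mM Ro20-1724, cells received quinpirole (12 nM) and NKH477 (200 nM) for 30 min at room temperature; HTRF cAMP read after 1 h detection.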

[17] = p53 small molecule agonists, cell-based qHTS assay (AID 1963582; active = well fitted activation curve with a large enough effect in the signal ratio in the repeat runs, not every such curve was filed as active; the % refers to the signal ratio)
Outline: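 p53RE-bla reporter cells, compounds added in DMSO after 5 h plating, incubated 16 h at 37 C. Beta-lactamase read via 2 h room-temperature LiveBLAzer B/G FRET substrate, fluorescence intensity.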

[18] = biological target: Muscarinic acetylcholine receptor M1 (Homo sapiens) (UniProt P11229); experiment: Cholinergic receptor muscarinic 1 (CHRM1) small molecule agonists, cell-based qHTS assay (AID 1963589); also: nearly all actives have a fitted effect of over 35% in size
Outline: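 CHO cells stably expressing human CHRM1 were loaded with calcium dye for 1 h at 37 C, then compound was added in agonist mode. Intracellular calcium fluorescence was followed kinetically at 1 s intervals. Fifteen concentrations were tested in three independent runs.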

[19] = cAMP Responsive Elements (CRE) small molecule antagonists, cell-based qHTS assay (AID 1963591; active = well fitted inhibition curve with a large enough effect in the signal ratio in the repeat runs, not every such curve was filed as active; the % refers to the signal ratio)
Outline: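 CRE-bla HEK293T cells plated 18 h, then given compound plus NKH477 at 0.25 uM final for 3 h at 37C. Beta-lactamase reporter read with LiveBLAzer B/G FRET substrate after 2 h at room temperature.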

[20] = biological target: 5-hydroxytryptamine receptor 2A (Homo sapiens) (UniProt P28223); experiment: 5-hydroxytryptamine receptor 2A (HTR2A) small molecule antagonists, cell-based qHTS assay (AID 1963586); also: nearly all actives have a fitted effect of over 45% in size
Outline: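 Antagonist-mode intracellular calcium assay: DOI (4 nM) added after 5 min compound pre-incubation at room temperature to dye-loaded HTR2A-CHO cells. Fluorescence followed for 3 min, sampled every second.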
% is scaled to controls: 0 for no effect and ±100 for the full control effect.

Sequence of D(2) dopamine receptor (Homo sapiens) (P14416 whole entry, looked up): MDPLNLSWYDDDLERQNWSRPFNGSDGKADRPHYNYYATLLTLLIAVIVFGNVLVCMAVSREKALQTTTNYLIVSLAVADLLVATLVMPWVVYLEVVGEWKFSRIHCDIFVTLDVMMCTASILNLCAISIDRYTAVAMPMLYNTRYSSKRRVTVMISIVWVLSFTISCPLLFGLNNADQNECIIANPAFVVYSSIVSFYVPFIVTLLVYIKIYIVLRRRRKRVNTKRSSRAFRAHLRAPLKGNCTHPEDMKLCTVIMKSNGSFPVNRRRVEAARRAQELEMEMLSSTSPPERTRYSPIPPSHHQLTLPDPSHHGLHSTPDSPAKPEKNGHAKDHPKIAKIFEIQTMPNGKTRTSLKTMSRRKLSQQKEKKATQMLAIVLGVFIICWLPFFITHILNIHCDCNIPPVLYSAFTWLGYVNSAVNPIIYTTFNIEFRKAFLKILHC
Sequence of 5-hydroxytryptamine receptor 2A (Homo sapiens) (P28223 whole entry, looked up): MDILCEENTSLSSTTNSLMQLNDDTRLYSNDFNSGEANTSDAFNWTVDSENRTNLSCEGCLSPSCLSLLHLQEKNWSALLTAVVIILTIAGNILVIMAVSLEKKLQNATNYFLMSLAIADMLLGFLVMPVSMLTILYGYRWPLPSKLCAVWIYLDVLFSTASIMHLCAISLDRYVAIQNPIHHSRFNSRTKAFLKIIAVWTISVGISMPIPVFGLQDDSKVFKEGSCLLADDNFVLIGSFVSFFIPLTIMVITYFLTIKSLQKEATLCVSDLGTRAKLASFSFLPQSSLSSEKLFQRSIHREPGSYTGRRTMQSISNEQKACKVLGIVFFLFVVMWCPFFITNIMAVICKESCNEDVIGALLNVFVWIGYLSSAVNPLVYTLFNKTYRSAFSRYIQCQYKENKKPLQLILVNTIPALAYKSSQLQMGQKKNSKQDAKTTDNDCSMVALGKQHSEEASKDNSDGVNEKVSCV
Sequence of Gonadotropin-releasing hormone receptor (Homo sapiens) (P30968 whole entry, looked up): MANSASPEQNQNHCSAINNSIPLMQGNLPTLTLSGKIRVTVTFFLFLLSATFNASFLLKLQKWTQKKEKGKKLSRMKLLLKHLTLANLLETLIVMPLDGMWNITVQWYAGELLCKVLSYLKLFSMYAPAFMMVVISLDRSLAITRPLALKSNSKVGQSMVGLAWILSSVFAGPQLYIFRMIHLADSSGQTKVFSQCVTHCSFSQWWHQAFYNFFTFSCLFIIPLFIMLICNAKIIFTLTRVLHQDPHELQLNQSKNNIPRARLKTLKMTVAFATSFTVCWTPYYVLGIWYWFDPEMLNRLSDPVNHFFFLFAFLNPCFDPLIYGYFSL
Sequence of Beta-2 adrenergic receptor (Homo sapiens) (P07550 whole entry, looked up): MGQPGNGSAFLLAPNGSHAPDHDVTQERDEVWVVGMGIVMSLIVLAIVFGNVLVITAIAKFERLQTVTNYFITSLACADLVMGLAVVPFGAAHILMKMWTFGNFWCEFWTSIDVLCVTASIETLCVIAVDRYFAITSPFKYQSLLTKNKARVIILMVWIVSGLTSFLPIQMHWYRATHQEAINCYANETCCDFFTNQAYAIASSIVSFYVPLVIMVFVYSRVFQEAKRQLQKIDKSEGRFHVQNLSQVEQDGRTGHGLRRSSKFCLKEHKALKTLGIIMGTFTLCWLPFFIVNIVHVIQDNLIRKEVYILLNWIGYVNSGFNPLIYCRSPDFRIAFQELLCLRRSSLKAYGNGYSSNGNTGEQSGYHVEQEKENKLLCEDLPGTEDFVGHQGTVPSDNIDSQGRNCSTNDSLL
Sequence of Muscarinic acetylcholine receptor M1 (Homo sapiens) (P11229 whole entry, looked up): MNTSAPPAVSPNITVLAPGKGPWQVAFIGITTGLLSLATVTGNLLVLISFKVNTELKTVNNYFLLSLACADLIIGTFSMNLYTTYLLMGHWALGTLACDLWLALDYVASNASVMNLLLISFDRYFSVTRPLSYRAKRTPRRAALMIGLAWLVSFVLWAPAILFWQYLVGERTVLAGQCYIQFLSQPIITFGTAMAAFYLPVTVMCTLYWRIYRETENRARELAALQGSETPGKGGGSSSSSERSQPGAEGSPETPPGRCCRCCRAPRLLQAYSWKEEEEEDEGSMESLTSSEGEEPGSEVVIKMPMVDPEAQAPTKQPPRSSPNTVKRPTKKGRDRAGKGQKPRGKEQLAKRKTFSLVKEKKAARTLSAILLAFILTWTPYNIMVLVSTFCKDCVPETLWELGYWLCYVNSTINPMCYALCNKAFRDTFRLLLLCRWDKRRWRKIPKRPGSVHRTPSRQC

O=C(OCCN1CCOCC1)c1cccnc1Nc1cccc(C(F)(F)F)c1
inactive: Potency [1] | Potency [2] | Potency [3] | outcome [4] | Potency [5] | Potency [6] | Potency [7] | Potency [8] | Potency [9] | Potency [10] | Potency [11] | Potency [12] | Potency [13] | Potency [14] | Potency [15] | Potency [16]

O=CNNC=O
inactive: Potency [1] | Potency [2] | Potency [3] | outcome [4] | Potency [5] | Potency [6] | Potency [7] | Potency [8] | Potency [9] | Potency [17] | Potency [10] | Potency [11] | Potency [18] | Potency [12] | Potency [19] | Potency [13] | Potency [15]

CCOC(=O)Nc1ccc(NCc2ccc(F)cc2)nc1N
inactive: Potency [1] | Potency [2] | Potency [3] | outcome [4] | Potency [5] | Potency [6] | Potency [7] | Potency [8] | Potency [9] | Potency [20] | Potency [10] | Potency [11] | Potency [18] | Potency [12] | Potency [16]

Cc1cscn1
inactive: Potency [1] | Potency [2] | Potency [3] | outcome [4] | Potency [5] | Potency [6] | Potency [8] | Potency [9] | Potency [17] | Potency [20] | Potency [10] | Potency [11] | Potency [18] | Potency [12] | Potency [19] | Potency [13] | Potency [15] | Potency [16]

CCCCS
inactive: Potency [1] | Potency [2] | Potency [3] | outcome [4] | Potency [5] | Potency [6] | Potency [8] | Potency [9] | Potency [20] | Potency [10] | Potency [11] | Potency [18] | Potency [12] | Potency [19] | Potency [16]

Cn1cnc2ncnc(N)c21
inactive: Potency [1] | Potency [2] | Potency [3] | outcome [4] | Potency [5] | Potency [7] | Potency [8] | Potency [9] | Potency [17] | Potency [20] | Potency [10] | Potency [11] | Potency [12] | Potency [19] | Potency [13] | Potency [15] | Potency [16]

C[Si](NC1CCCCC1)(NC1CCCCC1)NC1CCCCC1
inactive: Potency [1] | Potency [2] | Potency [3] | outcome [4] | Potency [5] | Potency [6] | Potency [8] | Potency [9] | Potency [20] | Potency [10] | Potency [18] | Potency [13] | Potency [14] | Potency [15] | Potency [16]

CCCCCCCCCCCCCCN(C)C
inactive: activity change, negative = cytotoxicity [1] 2.19% [at 19 µM] | activity, positive = activation [2] 2.64% [at 19 µM] | activity change [3] -0.071% [at 11.8 µM, stronger effect = higher value] | activation [4] -0.129% [at 11.8 µM] | activation [6] -1.12% [at 13.6 µM] | activity change, negative = cytotoxicity [7] 6.35% [at 13.5 µM] | activity change, negative = cytotoxicity [9] 1.73% [at 13.5 µM] | activation [17] -0.74% [at 13.5 µM] | activity, negative = inhibition [20] 2.96% [at 12.7 µM] | activation [10] 12% [at 15.9 µM] | activation [18] 0.401% [at 15.8 µM] | activity change, negative = inhibition [19] -9.63% [at 18.9 µM] | activity change, negative = inhibition [16] -0.238% [at 18.9 µM]

CC(C)C(=O)OCc1ccccc1
inactive: Potency [1] | Potency [2] | Potency [3] | Potency [5] | Potency [6] | Potency [7] | Potency [8] | Potency [9] | Potency [17] | Potency [20] | Potency [10] | Potency [11] | Potency [12] | Potency [19] | Potency [13] | Potency [15] | Potency [16]

Cc1ccc(/C=N/n2c(-c3ccccc3)csc2=S)cc1
inactive: Potency [1] | Potency [2] | Potency [3] | outcome [4] | Potency [5] | Potency [6] | Potency [8] | Potency [9] | Potency [17] | Potency [20] | Potency [10] | Potency [12] | Potency [19] | Potency [13] | Potency [15] | Potency [16]

FC(F)(F)c1ccc(Cl)cc1Cl
inactive: Potency [1] | Potency [2] | Potency [3] | outcome [4] | Potency [5] | Potency [6] | Potency [8] | Potency [9] | Potency [17] | Potency [10] | Potency [11] | Potency [12] | Potency [19] | Potency [14] | Potency [15] | Potency [16]

CC(C)c1cc(C(C)C)cc(C(C)C)c1
inactive: Potency [1] | Potency [2] | Potency [3] | outcome [4] | Potency [5] | Potency [7] | Potency [8] | Potency [9] | Potency [17] | Potency [20] | Potency [10] | Potency [11] | Potency [18] | Potency [12] | Potency [19] | Potency [13] | Potency [15] | Potency [16]
